A selection: hits, their analogues and other compounds. The true share with any hit is near 3.4%.
GPR151 ag – activators of human GPR151. activation, % at 11.2 µM. 650,000 compounds, 1% hits. AID 1508602. PathHunter beta-arrestin GPR151 cells, luminescence; in the data active = activation above about 4.9%;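 also: 0% = median of compound wells and 100% = cells with positive control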
MITF primary – blocks human microphthalmia-associated transcription factor; AID 1259374; inhibition, % at 2.6 µM; AlphaScreen MITF homodimerization, bead proximity signal; 650,000 compounds, 0.91% hits; in the data active = inhibition above about 50%;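 also: 0% = vehicle wells with protein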
TEAD-YAP inh – TEAD-YAP interaction inhibition | HEK-TIYL cells, TEAD-Gal4/YAP UAS-luciferase luminescence | inhibition, % at 9.12 µM | 640,000 compounds, 1.4% hits | AID 1259422; in the data active = inhibition above about 32%;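 also: 0% = median of test compound wells and 100% = reference inhibitor wells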
FBW7 activator – human FBW7 E3 ligase activation, primary screen. AID 1259310. 650,000 compounds, 0.13% hits. normalized activity (activation), % at 26.1 µM. AlphaScreen FBW7–phospho-cyclin E peptide binding, activator screen; in the data active = normalized activity above about 1.9%;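 also: purified mutant Fbw7 with reduced substrate affinity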
Target sequence (Q969H0 whole entry, looked up): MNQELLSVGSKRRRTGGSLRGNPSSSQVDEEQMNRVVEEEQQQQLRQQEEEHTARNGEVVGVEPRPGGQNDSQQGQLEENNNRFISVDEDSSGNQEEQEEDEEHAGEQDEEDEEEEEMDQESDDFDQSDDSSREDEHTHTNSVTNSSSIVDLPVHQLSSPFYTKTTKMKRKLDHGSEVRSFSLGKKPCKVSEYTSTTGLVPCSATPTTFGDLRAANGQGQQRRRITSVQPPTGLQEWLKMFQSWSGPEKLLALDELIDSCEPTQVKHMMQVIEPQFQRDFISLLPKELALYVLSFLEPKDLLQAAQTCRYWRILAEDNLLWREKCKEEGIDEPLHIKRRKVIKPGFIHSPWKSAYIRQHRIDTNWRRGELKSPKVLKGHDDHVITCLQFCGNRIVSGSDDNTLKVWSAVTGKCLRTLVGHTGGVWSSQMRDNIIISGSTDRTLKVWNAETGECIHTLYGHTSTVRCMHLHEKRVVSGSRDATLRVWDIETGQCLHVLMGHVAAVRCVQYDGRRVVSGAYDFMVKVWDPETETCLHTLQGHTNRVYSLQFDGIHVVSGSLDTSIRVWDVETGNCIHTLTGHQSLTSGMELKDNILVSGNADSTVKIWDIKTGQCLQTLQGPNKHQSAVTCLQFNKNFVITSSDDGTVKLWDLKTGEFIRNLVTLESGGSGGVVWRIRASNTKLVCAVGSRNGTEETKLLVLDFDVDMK
GPR151 conf act – human GPR151 activation, confirmation screen; activation, % at 11.2 µM; GPR151 PathHunter beta-arrestin cells, luminescence, 90 min; % of EA-reagent control over plate median; shares compounds with GPR151 ag; 6,700 tested, under 10 active;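 active = mean percent activation across replicates above the confirmation screen cutoff of 4.91%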
GPR119 counter – counter-screen for GPR151 activators: effect on human GPR119. shares compounds with GPR151 ag. GPR119 PathHunter beta-arrestin cells, luminescence, 90 min; 0 = compound-well median, 100 = enzyme-acceptor control. activation, % at 11.2 µM. 6,700 compounds, 0.3% hits. AID 1508611;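 active = mean percent activation in the counterscreen above 29.09%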;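 also: counterscreen on off-target GPR119 to flag nonselective hits from the GPR151 activator screen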
Numbers without * were called inactive; . = not tested or not shown; ! = a repeat was not active.

SMILES	GPR151 ag	MITF primary	TEAD-YAP inh	FBW7 activator	GPR151 conf act	GPR119 counter
O=C(O)CCC(=O)N1N=C(c2c(-c3ccccc3)c3cc(Br)ccc3[nH]c2=O)CC1c1ccco1 (stereo unspecified)	5.4*	-7	8	0	0	3
CCOC(=O)c1ccc(NC(=O)c2sc(NC(=O)c3ccc(OC)cc3)c(C(=O)OCC)c2C)cc1	0	-1	7	0	.	.
COc1cc(OC)c(OC)cc1/C=c1\sc2nc3ccccc3n2c1=O	-1	9	5	1	.	.
OC(c1cccnc1)c1ccc2c(c1)CN(Cc1cccc(Cl)c1)CCO2 (stereo unspecified)	41*	1	-10	0	1	-3
Cc1cccc(OCC(=O)Nc2ccc(N3CCOCC3)cc2)c1	-1	1	7	0	.	.
O=C(Nc1ccc2c(c1)OCO2)C1CC12CCN(C(=O)c1ccc(-c3ccco3)cc1)CC2 (stereo unspecified)	5.5*	-1	5	0	-1	0
CCOC(=O)c1sc2nc(N)c(C#N)c(-c3ccc(Cl)cc3)c2c1N	6.6*	-2	2	0	0	-12
CC(C)N(C(=O)Cn1c(SCC(=O)N2CCCCCC2)nc2ccccc21)C(C)C	1	-5	12	0	.	.
Cc1cc(C)nc(Sc2nc(Sc3nc(C)cc(C)n3)nc(N(c3ccccc3)c3ccccc3)n2)n1	1	-10	9	0	.	.
O=C(CCCn1c(=O)oc2ccccc21)NNC(=O)COc1ccc(F)cc1	5.7*	13	-1	0	0	-8
COc1ccc(NC(=O)CN2C(=O)COc3ccc(C)cc32)cc1OC	6.0*	6	6	0	1	10
CCOC(=O)CCCN(Cc1ccc(Cl)cc1Cl)S(=O)(=O)c1ccc(F)c(C)c1	5.0*	15	12	0	0	-14
Cc1ncn(-c2ccc(Nc3cc(-c4nocc4-c4cnn(C)c4)ccn3)cc2)n1	1	-5	2	0	.	.
C[C@H]1C[C@@H]2[C@H]([C@@H](O)C[C@@]3(C)[C@H]2CC[C@]3(O)C(=O)CO)[C@@]2(C)C=CC(=O)C=C12	6.9*!	3	.	0	0	0
CS(=O)(=O)c1ccc(-c2ccnc(Nc3ccc(-n4ccnn4)cc3)n2)cc1	1	14	11	0	.	.
COc1ccc2cc(S(=O)(=O)NC3CCCCC3)ccc2c1	5.2*	6	-2	0	0	11
CN(C)/C=C/C=C/C(=O)c1ccccc1N(C)C	1	-6	3	0	.	.
OCC1(CCc2ccccc2)CCN(Cc2cnc(N3CCCC3)s2)CC1	6.6*	6	-3	0	-1	-15
Cc1cc(-c2cncnc2C2CCCN(Cc3ccncc3)C2)on1 (stereo unspecified)	0	1	0	0	.	.
C=CCOc1ccc(/C=C2\C(=O)NN(c3ccccc3)C2=O)cc1OC	5.3*	4	1	0	0	3
CCc1nnc(SCC(=O)N2c3ccccc3Sc3ccccc32)n1N	2	6	7	0	.	.
N#CC1=C(N)OC(c2ccccc2)=C(n2cnc([N+](=O)[O-])n2)C1c1ccccc1 (stereo unspecified)	2	-7	3	0	.	.
Cc1cc2nnc(SCC(=O)Nc3sc4c(c3C#N)CCC(C)C4)n2c2ccccc12 (stereo unspecified)	5.3*	22	3	0	0	4
Cc1cc(NC(=O)CN2c3cccc4cccc(c34)S2(=O)=O)no1	-1	13	7	0	.	.
Nc1ccc(C(=O)Nc2ccc(Oc3cccc(Oc4ccc(NC(=O)c5ccc(N)cc5)cc4)c3)cc2)cc1	6.1*	7	0	0	-1	-14
O=C(Nc1ccc2c(c1)OCO2)c1ccccn1	-10	-3	11	0	.	.
c1ccc(-c2nnnn2-c2cccnc2)cc1	2	0	4	0	.	.
CCOC(=O)c1ccc(NC(=O)CCSc2nc(N)c3c(C)c(C)sc3n2)cc1	6.8*	1	1	0	0	0
